Rows were chosen to be rich in hits. Some 2.8% of all compounds tested hit in one or more screens of this group.
CF NFkB block: inhibitors of PAF-induced NF-kB signaling, primary screen, cell-based, GFP fluorescence, uHTS. inhibition, % at 5 µM. hit rate 0.86% among 360,000. AID 588850, 2011. KKLEB NF-kB-GFP reporter, GFP fluorescence overnight;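 active means at least 50% inhibition at 5 µM, scaled per plate between neutral and stimulator controls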;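 further: PAF is a Pseudomonas aeruginosa culture filtrate used as stimulus; plate controls were PAF-stimulated DMSO wells for no effect and unstimulated DMSO wells for full effect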
MITF TRPM1 inh: inhibitors of MITF-dependent TRPM1 promoter reporter, primary screen, cell-based, SK-MEL-5, single point, luciferase. SK-MEL-5 TRPM1 promoter luciferase, 24 h. inhibition, % at 12.5 µM. hit rate 0.83% among 330,000;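 active means mean inhibition across replicates of 60% or more, whatever share of single replicates reaches that level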
Shn3 inh set2: reduction of Shn3 3'UTR firefly luciferase signal, primary screen, Schnurri-3 inhibitor project, cell-based, Clone20 osteoblasts, set 2. AID 588674, 2011. Clone20 osteoblast Shn3 3'UTR firefly luciferase, 24 h. inhibition, % at 12.5 µM. hit rate 0.52% among 360,000;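 active means mean inhibition of at least 75% with every replicate also reaching 75%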;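 further: 0% = median of neutral control wells and 100% = pilot-screen positive control compound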
KKLEB tox: cytotoxicity in KKLEB CF airway cells, primary screen, cytotoxicity control for CF NF-kB inhibitor project, cell-based, uHTS, fluorescence assay plates; KKLEB CF airway cells viability, ATPlite luminescence, overnight; hits give low values; cells stimulated with P. aeruginosa culture filtrate; activity change (cytotoxicity), % at 5 µM; hit rate 0.36% among 360,000; AID 602141, 2011;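 active means corrected activity change at or below -50% at 5 µM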
HIF-2a block: HIF-2a reporter inhibitors, primary screen, luminescence, 786-0 RCC cells; 786-0 RCC cells HIF-2a reporter, luciferase luminescence, overnight; inhibition, % at 18.8 µM; hit rate 0.72% among 360,000;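 active means inhibition of the luminescence signal of 40% or more relative to plate controls, in a single-dose primary screen at 18.75 µM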
Peg3 prom inh-1: Peg3 promoter-driven luciferase inhibitors, primary screen, cell-based, HeLa, luciferase luminescence; HeLa PEG-Prom luciferase reporter, overnight; inhibition, % at 20 µM; hit rate 1.7% among 360,000;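 active means inhibition of at least 50% at 20 µM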
Peg3 prom inh-2: Peg3 promoter reporter inhibitors, retest, confirmation, cell-based, HeLa, luciferase reporter, single concentration | shares compounds with Peg3 prom inh-1 | HeLa PEG-Prom luciferase reporter, luminescence, overnight | inhibition, % at 20 µM | hit rate 84% among 1,300 | AID 602417, 2012;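 active means at 20 µM dose, 40% or more inhibition averaged across four replicates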
* = called active by the depositor.

What do the screens show for `CC(=O)Nc1c(Br)cc2c(c1Br)C(=O)c1ccccc1-2`?
CF NFkB block: 0; MITF TRPM1 inh: -3; Shn3 inh set2: 0; KKLEB tox: -6; HIF-2a block: -18; Peg3 prom inh-1: -5

Results for COc1ccc(Cn2c(O)c(C=Nc3ccccc3C(=O)O)c3ccccc3c2=O)cc1 ?
CF NFkB block: 6; MITF TRPM1 inh: 16; Shn3 inh set2: -1; KKLEB tox: 10; HIF-2a block: 14; Peg3 prom inh-1: 21

Results for C=C(C)Cn1c(SCC(=O)N/N=C/c2c(O)ccc3ccccc23)nc2ccccc2c1=O ?
CF NFkB block: 12; MITF TRPM1 inh: 19; Shn3 inh set2: 29; KKLEB tox: -18; HIF-2a block: 19; Peg3 prom inh-1: 61*; Peg3 prom inh-2: 64*

What do the screens show for `COc1cc2ccccc2cc1C(=O)OCc1nc2ccsc2c(=O)[nH]1`?
CF NFkB block: 5; MITF TRPM1 inh: -19; Shn3 inh set2: -11; KKLEB tox: 1; HIF-2a block: -17; Peg3 prom inh-1: -3

How did COc1cc(-c2nc3cccc(C)n3c2NCC2CCCO2)ccc1O (stereo not drawn) do in these assays?
CF NFkB block: -18; MITF TRPM1 inh: -21; Shn3 inh set2: 0; KKLEB tox: 7; HIF-2a block: -35; Peg3 prom inh-1: -5

What do the screens show for `CCOc1ccc(C(=O)O/N=C(\N)c2ccccn2)cc1`?
CF NFkB block: 13; MITF TRPM1 inh: 67*; Shn3 inh set2: 84; KKLEB tox: -28; HIF-2a block: 68*; Peg3 prom inh-1: 114*; Peg3 prom inh-2: 95*

Results for Cc1ccc(/C=C2\SC(=S)N(CCCC(=O)NC3CCCC3)C2=O)cc1 ?
CF NFkB block: 14; MITF TRPM1 inh: 76*; Shn3 inh set2: 34; KKLEB tox: 8; HIF-2a block: 74*; Peg3 prom inh-1: 54*; Peg3 prom inh-2: 49*

How did CC1(C(=O)Nc2cccc(Oc3ccccc3)c2)CCN1Cc1cccc2c1OCO2 (stereo not drawn) do in these assays?
CF NFkB block: 3; Shn3 inh set2: 20; KKLEB tox: -20; HIF-2a block: 14; Peg3 prom inh-1: 14

How did O=C1C(Cl)=C(Nc2ccccc2)C(=O)c2ccccc21 do in these assays?
CF NFkB block: 93*; MITF TRPM1 inh: 90*; Shn3 inh set2: 96*; KKLEB tox: -83*; HIF-2a block: 97*; Peg3 prom inh-1: 102*; Peg3 prom inh-2: 98*

How did CCCCCC1CCC(C(=O)NCCN2CCOCC2)CC1 (stereo not drawn) do in these assays?
CF NFkB block: -11; MITF TRPM1 inh: -1; Shn3 inh set2: 2; KKLEB tox: -4; HIF-2a block: 18; Peg3 prom inh-1: -8

What do the screens show for `COc1ccc(C(O)(CCC(C)C)C(CN2CCOCC2)c2ccccc2)cc1` (stereo not drawn)?
CF NFkB block: 11; MITF TRPM1 inh: 10; Shn3 inh set2: 18; KKLEB tox: -4; HIF-2a block: 10; Peg3 prom inh-1: 59*; Peg3 prom inh-2: 47*

Results for CC(OC(=O)Cc1coc2ccc3ccccc3c12)C(=O)NC(N)=O (stereo not drawn) ?
CF NFkB block: -18; MITF TRPM1 inh: 5; Shn3 inh set2: 8; KKLEB tox: 9; HIF-2a block: 19; Peg3 prom inh-1: 5

Results for COc1ccc2c(c1OC)C(=O)N1c3ccccc3C(=O)N(c3ccccc3F)C21 (stereo not drawn) ?
CF NFkB block: 86*; MITF TRPM1 inh: 9; Shn3 inh set2: 80; KKLEB tox: -87*; HIF-2a block: 7; Peg3 prom inh-1: 62*; Peg3 prom inh-2: 45*

How did C=CCOc1cccc(/C=C2\C(=O)N(Cc3ccc(C)cc3)C(C)=C2C(=O)OC)c1 do in these assays?
CF NFkB block: -5; MITF TRPM1 inh: -13; Shn3 inh set2: 13; KKLEB tox: 3; HIF-2a block: 63*; Peg3 prom inh-1: 42

Screening results as filed in PubChem BioAssay.
